In PubChem BioAssay (NCATS) one finds Potency and outcome data, which are given here for eleven compounds.

Molecules are shown by their SMILES. Several values for one entry are separate records, joined by “and”; a condition that tells them apart may be missing. Identical values can stand only once. Results filed as inconclusive are left out. Activity calls are given as the source filed them. The call rests on the fitted dose curve; in most records, active means well fitted curve in the direction sought with a large enough effect; inconclusive means small, poorly fitted or top-dose-only effect, or another doubt; inactive means no such curve, though single readings can be large; an effect the other way counts as inactive or inconclusive.

Test [1] can be described thus: qHTS of pediatric cancer cell lines to identify multiple opportunities for drug repurposing: Primary screen for SJ-GBM2 cells (AID 1347091). Further: potency means the concentration at half of the fitted maximal effect. The essentials:
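Viability measured as metabolically active cells via CellTiter-Glo luminescence following 48 hours of compound exposure, 11-point dilutions in confirmatory testing. 500-1,000 cells/well plated 5 hours before dosing; controls were DMSO and 2.3 µM bortezomib.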
A general note: qHTS replaces the single test concentration by a dilution series.

Test [2] is described as follows: qHTS of pediatric cancer cell lines to identify multiple opportunities for drug repurposing: Primary screen for A673 cells (AID 1347092). Further: nearly all actives have a fitted effect of over 45% in size. Further: potency means the concentration at half of the fitted maximal effect. In a few lines: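 48 h compound exposure, A673, 500-1,000 cells/well, 37 degrees C/5% CO2. MIPE: 11-point, 0.78 nM-46 µM; NPC: 8-point, 0.59 nM-46 µM (final). Readout CellTiter-Glo luminescence after 15 min RT.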
A short description of test [3]: qHTS of pediatric cancer cell lines to identify multiple opportunities for drug repurposing: Primary screen for BT-37 cells (AID 1347094). Further: series mostly up to about 57 µM. The essentials: (§1)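 Cells plated at 500-1,000/well in growth medium, compounds added after 5 h. MIPE tested at 11 points (from 0.78 nM), NPC at 8 points (from 0.59 nM). CellTiter-Glo luminescence after 48 h; concentration-response curves from primary screen.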

Test [4] can be described thus: qHTS of pediatric cancer cell lines to identify multiple opportunities for drug repurposing: Primary screen for NB-EBc1 cells (AID 1347095). Further: potency means the concentration at half of the fitted maximal effect. In a few lines:
as §1

The nature of test [5]: qHTS of pediatric cancer cell lines to identify multiple opportunities for drug repurposing: Primary screen for SK-N-SH cells (AID 1347098). Further: nearly all actives have a fitted effect of over 65% in size. Further: potency means the concentration at half of the fitted maximal effect. In a few lines: (§2)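 Cells (500-1,000/well) rested 5 h, then received compounds for 48 h; metabolically active cells were measured by CellTiter-Glo luminescence. Final concentrations spanned up to 46 µM (MIPE, 11-point) or 0.59 nM-46 µM (NPC, 8-point) in primary screens, 11-point in follow-ups.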

Test [6] in a line: qHTS of pediatric cancer cell lines to identify multiple opportunities for drug repurposing: Primary screen for LAN-5 cells (AID 1347100). Further: potency means the concentration at half of the fitted maximal effect. In a few lines: (§3)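 Viability after 48 h compound treatment at 37C, 500-1,000 cells/well, read as ATP luminescence with CellTiter-Glo. Primary screens used 11-point (MIPE, 0.78 nM-46 µM) or 8-point (NPC, 0.59 nM-46 µM) final concentrations; follow-up screens used 11-point dilutions.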

Test [7] is described as follows: qHTS of pediatric cancer cell lines to identify multiple opportunities for drug repurposing: Primary screen for BT-12 cells (AID 1347101). Further: nearly all actives have a fitted effect of over 25% in size. The essentials: as §2
The nature of test [8]: qHTS of pediatric cancer cell lines to identify multiple opportunities for drug repurposing: Primary screen for Rh18 cells (AID 1347102). Further: nearly all actives have a fitted effect of over 65% in size. The essentials: as §3
Test [9] is described as follows: qHTS of pediatric cancer cell lines to identify multiple opportunities for drug repurposing: Primary screen for OHS-50 cells (AID 1347103). Further: nearly all actives have a fitted effect of over 40% in size. Further: potency means the concentration at half of the fitted maximal effect. The essentials:
as §2

A short description of test [10]: qHTS of pediatric cancer cell lines to identify multiple opportunities for drug repurposing: Primary screen for RD cells (AID 1347104). Further: nearly all actives have a fitted effect of over 55% in size. Further: potency means the concentration at half of the fitted maximal effect. In a few lines: as §1
Test [11] is described as follows: qHTS of pediatric cancer cell lines to identify multiple opportunities for drug repurposing: Primary screen for MG 63 (6-TG R) cells (AID 1347105). Further: nearly all actives have a fitted effect of over 50% in size. Further: potency means the concentration at half of the fitted maximal effect. The essentials: as §1
Test [12] is described as follows: qHTS of pediatric cancer cell lines to identify multiple opportunities for drug repurposing: Primary screen for Rh30 cells (AID 1347107). Further: series mostly up to about 46 µM; nearly all actives have a fitted effect of over 75% in size. The essentials:
as §3

Test [13] in a line: qHTS of pediatric cancer cell lines to identify multiple opportunities for drug repurposing: Primary screen for Rh41 cells (AID 1347108).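 Further: series mostly up to about 46 µM; luminescence drop marks cytotoxic hits; nearly all actives have a fitted effect of over 70% in size.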 The essentials: as §1
Test [14] can be described thus: qHTS of pediatric cancer cell lines to identify multiple opportunities for drug repurposing: Primary screen for control Hh wild type fibroblast cells (AID 1347106).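 Further: series mostly up to about 46 µM; a drop in luminescence marks cytotoxicity and a rise apparent proliferation; nearly all actives have a fitted effect of over 55% in size.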 The essentials: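 Cells (500-1,000/well) in growth media were settled 5 h at 37 degrees C, then given compounds for 48 h. Viability was read as CellTiter-Glo luminescence. Primary runs used MIPE at 11 points (0.78 nM-46 µM) and NPC at 8 points (0.59 nM-46 µM); follow-ups used 11 points.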

The nature of test [15]: qHTS of pediatric cancer cell lines to identify multiple opportunities for drug repurposing: Confirmatory screen for A673 cells (AID 1347110).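 Further: potency means the concentration at half of the fitted maximal effect; cells exposed to compound for 48 h before the viability read; nearly all actives have a fitted effect of over 65% in size.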 In a few lines:
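Concentration-response curves came straight from titrations: 11 points (0.78 nM to 46 µM) for MIPE and several concentrations (0.59 nM to 46 µM) for NPC in primary, 11 points in follow-up. Readout: ATP luminescence at 48 h.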

A short description of test [16]: qHTS of pediatric cancer cell lines to identify multiple opportunities for drug repurposing: Primary screen for U-2 OS cells (AID 1347096). Further: nearly all actives have a fitted effect of over 50% in size. In a few lines: as §3
The nature of test [17]: qHTS of pediatric cancer cell lines to identify multiple opportunities for drug repurposing: Primary screen for Saos-2 cells (AID 1347097). Further: nearly all actives have a fitted effect of over 40% in size. The essentials: as §1
The nature of test [18]: qHTS of pediatric cancer cell lines to identify multiple opportunities for drug repurposing: Primary screen for NB1643 cells (AID 1347099). Further: nearly all actives have a fitted effect of over 50% in size. The essentials:
as §1

Regarding `Nc1nnc(-c2cccc(Cl)c2Cl)c(N)n1`, the Potency result in test [1], in test [2], in test [3], in test [4], in [5] and in test [6] was “inactive” throughout. In addition, the Potency result in test [7], in test [8], in test [9], in [10], in test [11] and in [13] was “inactive” throughout. In addition, the result in [12] was inactive.
`Cc1ccc(C(=O)Nc2ccc(S(=O)(=O)O)c3cc(S(=O)(=O)O)cc(S(=O)(=O)O)c23)cc1NC(=O)c1cccc(NC(=O)Nc2cccc(C(=O)Nc3cc(C(=O)Nc4ccc(S(=O)(=O)O)c5cc(S(=O)(=O)O)cc(S(=O)(=O)O)c45)ccc3C)c2)c1`: the Potency entry in test [1], in [2], in test [3], in [4], in test [5] and in test [6] was “inactive” in each case. Besides, the Potency result in test [7], in [8], in test [9], in test [10], in test [11] and in [14] was “inactive” throughout. The Potency entry in test [13] is “inactive”.
Regarding `O=C(c1ccc(OCCN2CCCCC2)cc1)c1c(-c2ccc(O)cc2)sc2cc(O)ccc12`, the Potency in [1] was 9.44 µM (active) and 18.7 µM (active); in test [2], 10.6 µM (active) and 18.7 µM (active); in test [4] it was 20.9 µM (active); in test [5] it was 13.7 µM (active); in [6], 15 µM (active); in test [9], 27.6 µM (active) and 24.3 µM (active). The Potency in test [11] is 26.6 µM (active) and 18.7 µM (active); in test [15], 20.8 µM (active). Also, in test [13], the Potency entry is “inactive”.
As for `COc1ccccc1N1CCN(CC(O)COc2cccc3ccccc23)CC1` (stereo unspecified), the Potency entry in test [1], in test [2], in test [3], in test [4], in test [16] and in [6] was “inactive” throughout. The Potency result in test [7], in test [8], in test [10], in [11] and in [14] was “inactive” throughout. Besides, the Potency in test [9] was 15.5 µM (active). Moreover, in test [12], the outcome was inactive.
On to `Cn1ccc2cc3c(cc21)CCN3C(=O)Nc1cccnc1`, for which the Potency result in test [1], in [3], in test [4], in [6], in test [7] and in [8] was “inactive” in each case. Besides, the Potency result in test [9], in [11], in test [14] and in [13] was “inactive” throughout. Further, the Potency in test [2] was 11.8 µM (active). The outcome in test [12] was inactive.
On to `Cn1c(=O)c2c(ncn2C)n(C)c1=O`, for which the Potency entry in [1], in test [2], in test [3], in test [4], in test [16] and in test [5] was “inactive” each time. The Potency result in test [6], in test [7], in test [8], in test [9], in test [11] and in test [13] was “inactive” each time.
Regarding `CN(C)c1nc(N(C)C)nc(N(C)C)n1`, the Potency entry in test [1], in test [2], in test [3], in test [4], in test [16] and in [17] was “inactive” throughout. In addition, the Potency entry in [5], in [6], in test [7], in [8], in test [9] and in [11] was “inactive” each time. Further, the Potency result in test [14] and in [13] was “inactive” each time. In [12], the compound was called inactive.
Consider `CN1CCN2c3ccccc3Cc3ccccc3C2C1` (stereo unspecified), for which the Potency entry in test [1], in [2], in test [3], in test [4], in test [5] and in test [18] was “inactive” throughout. Also, the Potency result in [7], in test [8], in test [10], in test [11], in test [14] and in test [13] was “inactive” in each case. Moreover, the compound was classed as inactive in test [12].
On to `CCCNCC(O)COc1ccccc1C(=O)CCc1ccccc1` (stereo unspecified), for which the Potency entry in test [1], in [2], in test [3], in test [4], in test [16] and in test [17] was “inactive” each time. Moreover, the Potency result in test [11], in test [14] and in test [13] was “inactive” each time. The figures for the Potency in test [5] and in test [10] were 21.7 µM (active) and 33.2 µM (active), respectively. Further, the outcome in test [12] was inactive.
With `COc1ccccc1OCCNCC(O)COc1cccc2[nH]c3ccccc3c12` (stereo unspecified), the Potency result in test [1], in test [2], in test [4], in test [17], in [5] and in [18] was “inactive” each time. In addition, the Potency entry in test [6], in [8], in [10] and in [11] was “inactive” each time. In test [12], the compound was called inactive.
As to `Cc1cc(C(C)(C)C)cc(C)c1CC1=NCCN1`, the Potency entry in test [1], in test [2], in test [3], in test [4], in test [16] and in test [5] was “inactive” throughout. Moreover, the Potency entry in [18], in [6], in test [7], in [8], in test [11] and in [14] was “inactive” in each case. Further, in test [13], the Potency result is “inactive”.
